From PubChem BioAssay
The source made the active and inactive calls.

Legend:
Albumin (Bos taurus) = Albumin (Bos taurus) (UniProt P02769); experiment: compounds binding labelled BSA control protein – biochemical, small-molecule microarray, Alexa647 label, 635/667 nm fluorescence, artefact control for SMM control protein annotation, profiling panel (AID 1118); details: BSA-A647 binding, fluorescence 635 nm, higher = more signal;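 also: score merges 667 nm emission intensity and signal-to-noise per printed compound spot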
Sequence of Albumin (Bos taurus) (P02769 whole entry, looked up): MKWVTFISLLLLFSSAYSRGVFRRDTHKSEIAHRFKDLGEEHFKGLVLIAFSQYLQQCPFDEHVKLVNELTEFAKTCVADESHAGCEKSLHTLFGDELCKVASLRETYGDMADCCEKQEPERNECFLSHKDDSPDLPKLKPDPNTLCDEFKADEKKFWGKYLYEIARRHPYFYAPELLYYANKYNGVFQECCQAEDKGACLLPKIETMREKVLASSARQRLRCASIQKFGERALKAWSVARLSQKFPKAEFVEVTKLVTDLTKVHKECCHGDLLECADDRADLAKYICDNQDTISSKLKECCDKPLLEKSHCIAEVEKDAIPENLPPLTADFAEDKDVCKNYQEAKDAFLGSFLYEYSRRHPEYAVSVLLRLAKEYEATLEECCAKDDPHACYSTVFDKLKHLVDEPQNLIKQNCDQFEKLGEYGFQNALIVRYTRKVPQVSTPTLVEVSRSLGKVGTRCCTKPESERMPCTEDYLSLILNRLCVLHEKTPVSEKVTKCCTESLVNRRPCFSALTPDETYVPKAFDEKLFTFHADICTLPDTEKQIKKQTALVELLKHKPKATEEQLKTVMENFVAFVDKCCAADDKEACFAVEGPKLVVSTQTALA

[1] = probe aXIP binding to arrayed compounds – biochemical, NeuroSMM set, 635/667 nm fluorescence, primary screen (AID 1119); details: small-molecule microarray, higher = more signal, called active from +8 up or from −8 down;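 also: probe is the protein aXip251-270 applied at 1 µg/mL to compound-printed slides; binding of probe to printed compounds measured as 667 nm fluorescence plus signal to noise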
[2] = probe aNOTCH3 binding on compound microarray – biochemical, small-molecule microarray, 635/667 nm fluorescence, primary screen (AID 1120); details: higher = more signal;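 also: probe is a biotin-tagged antibody raised against NOTCH3 rather than NOTCH3 protein; score merges spot fluorescence near 667 nm with spot signal to noise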
[3] = probe aNOTCH2 binding on compound microarray – biochemical, small-molecule microarray, 635/667 nm fluorescence, primary screen (AID 1121); details: higher = more signal;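 also: score merges feature fluorescence read at 667 nm with its signal to noise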
[4] = target: Carbonic anhydrase 2 (Homo sapiens) (UniProt P00918); experiment: compounds binding carbonic anhydrase 2 – biochemical, small-molecule microarray, Alexa647-labelled CAII, profiling panel (AID 1122); details: CAII-A647 binding fluorescence, higher = more signal
[5] = COS7 lysate on small-molecule microarray, probe aHis, 635 nm (AID 1123); details: COS7 cell lysate, fluorescence, higher = more signal;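 also: z-score combines 667nm fluorescence intensity with signal-to-noise per printed compound spot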
[6] = probe aLAP1 signal on lysate-treated microarray – cell lysate, small-molecule microarray, COS7 lysate, primary screen (AID 1124); details: probe aLAP1, fluorescence, higher = more signal;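 also: lysate comes from COS7 cells expressing LAP1 and is applied at 0.3 µg/mL; score merges spot fluorescence near 667 nm with signal-to-noise over triplicate slides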
Sam68 (KHDRBS1) = experiment: compounds binding KHDRBS1 protein – biochemical, small-molecule microarray, 635 nm fluorescence, primary screen (AID 1125); details: higher = more signal;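 also: score merges 667 nm channel intensity with signal to noise over triplicate slides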
[7] = test system: Chordin-like protein 2 (CHRDL2); experiment: compounds binding chordin-like 2 – biochemical, small-molecule microarray, 635 nm fluorescence, primary screen (AID 1126); details: fluorescence 635 nm, higher = more signal;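 also: printed compound slides probed with Chrdl2 protein at 4 µg/mL for 1 h at 4 C; score merges 667 nm emission intensity with signal to noise over three replicate slides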
[8] = target: Concanavalin-A (Canavalia ensiformis) (UniProt P02866); experiment: compounds binding concanavalin A lectin – biochemical, small-molecule microarray, Alexa647 label, 635 nm, artefact control for SMM control protein annotation, primary screen (AID 1127); details: ConA-A647 binding fluorescence, higher = more signal;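 also: z combines 667 nm emission intensity with signal-to-noise across three replicate slides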
Sequence of Concanavalin-A (Canavalia ensiformis) (P02866 whole entry, looked up): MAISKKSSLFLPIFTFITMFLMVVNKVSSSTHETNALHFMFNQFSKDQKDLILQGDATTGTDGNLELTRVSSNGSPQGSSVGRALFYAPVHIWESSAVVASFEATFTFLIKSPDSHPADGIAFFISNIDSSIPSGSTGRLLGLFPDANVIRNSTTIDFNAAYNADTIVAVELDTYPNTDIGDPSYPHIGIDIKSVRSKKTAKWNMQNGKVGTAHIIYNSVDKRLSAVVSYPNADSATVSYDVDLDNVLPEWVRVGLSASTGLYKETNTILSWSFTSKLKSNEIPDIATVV

| SMILES | composite z-score (Albumin (Bos taurus)) | composite Z-score [1] | composite z-score [2] | composite z-score [3] | composite z-score [4] | composite z-score [5] | composite z-score [6] | composite z-score (Sam68 (KHDRBS1)) | composite z-score [7] | composite z-score [8] |
| --- | --- | --- | --- | --- | --- | --- | --- | --- | --- | --- |
| COC(=O)[C@@]1(Cc2ccccc2)[C@H]2c3cc(C(=O)N4CCCC4)n(CCO)c3C[C@H]2CN1C(=O)c1ccccc1 | 1.03 | 1.61 (inactive) | 1.37 | 0.853 | 0.841 | 2.35 | 1.41 | 1 | 0.443 | 0.886 |
| CCCC=C(CCC)[C@@H](NS(=O)(=O)c1cccc2cccnc12)c1ccc(C(=O)OC)cc1 | -0.207 | 0.242 (inactive) | 2.12 | 1.16 | 0.771 | 0.313 | 0.392 | 0.287 | 0.599 | 0.782 |
| C=CCOC(=O)[C@@H]1[C@H]2C(=O)O[C@H](c3ccccc3)[C@H](c3ccccc3)N2[C@H](c2ccc(OCCOC(=O)[C@@H]3C[C@@H]4C(=O)N5CCC[C@H]5C(=O)N4[C@@H]3c3cccc(OCCO)c3)cc2)[C@@]12C(=O)Nc1ccc(I)cc12 | 0.226 | -0.244 (inactive) | -0.055 | -0.101 | 0.0553 | 1.34 | 0.167 | 1.29 | 1 | 1.14 |
| O=C1NC(=O)C2C1C=CC(C(O)c1ccc3c(c1)OCO3)N2Nc1ccc(Cl)cc1Cl (stereo not given) | 0.817 | 0.549 (inactive) | 0.144 | -0.063 | 0.566 | 3.03 | 1.19 | 0.355 | 0.26 | 0.148 |
| CCCCC(=C=CC[C@H](O)c1cccc(OCCO)c1)C[C@H](O)COCc1ccccc1 | 0.92 | 0.11 (inactive) | -0.179 | -0.107 | 0.697 | 0.972 | -0.501 | 0.435 | -0.592 | 0.0194 |
| COc1cc(C(O)C2C=CC3C(=O)N(C)C(=O)C3N2NC(=O)OC(C)(C)C)cc(OC)c1OC (stereo not given) | 1.03 | 0.523 (inactive) | 0.576 | 0.46 | 0.682 | 2.63 | 0.954 | 1.26 | -0.217 | 0.92 |
| COCCCNC(=O)[C@]1(Cc2ccccc2)N=C(c2ccc(OCCCO)cc2)O[C@@H]1c1ccccc1N=[N+]=[N-] | 0.855 | 0.454 (inactive) | 0.0999 | -0.106 | 0.502 | 0.0137 | 0.287 | 1.29 | -0.26 | 1.1 |
| O=C1OCCC=C[C@H]2OC34C=CCN(Cn5nnc6ccccc65)C(=O)[C@H]3N(CCCCCO)C(=O)[C@@H]4C12 (stereo not given in full) | 0.428 | 0.266 (inactive) | -0.193 | -0.114 | 0.87 | 0.121 | 0.686 | -0.464 | -0.579 | -1.55 |
| CCCC=C(CCC)[C@@H](NS(=O)(=O)CC)c1ccccc1 | 0.929 | -0.112 (inactive) | 0.096 | -0.0194 | 0.532 | 1.68 | 0.177 | 1.29 | -0.462 | 1.04 |
| COc1ccccc1CN1C(=O)c2ccccc2[C@@H](C(=O)NCC(C)C)[C@@H]1c1ccc(CO)cc1 | -0.325 | 0.0829 (inactive) | -0.236 | -0.0226 | 0.623 | 0.368 | 0.537 | -0.134 | 0.0987 | 0.358 |
| C#CCNS(=O)(=O)N(C)C | 0.225 | 0.0498 (inactive) | -0.124 | -0.14 | -0.107 | 0.214 | -0.113 | 0.815 | 0.497 | 0.0968 |
| COC(=O)C(CC#Cc1ccc2c(c1)[C@]1(C(=O)N2)[C@H](c2ccc(O)cc2)N2[C@H](c3ccccc3)[C@H](c3ccccc3)OC(=O)[C@H]2[C@@H]1C(N)=O)C(=O)OC | -0.999 | -0.421 (inactive) | -0.256 | -0.118 | -0.669 | -0.43 | -0.404 | -1.43 | -2.25 | -1.3 |
| C=C(/C(=C/C[C@@H](OC(=O)c1ccncc1)c1cccc(OCCO)c1)c1cc(C(=O)OC)ccc1OC)C(C)C | 0.482 | 0.25 (inactive) | 0.19 | -0.0207 | 0.597 | 1.23 | 0.763 | 1.21 | 0.859 | 0.996 |
| CC(C)C[C@H]1NC(=O)[C@H](C)NC(=O)[C@@]23C(=O)N[C@@H](Cc4ccccc4)C2[C@H](C)[C@@]2(C)O[C@H]2C3/C=C/C/C=C\CNC1=O (stereo not given in full) | 0.876 | -0.155 (inactive) | -0.227 | -0.172 | 0.734 | -0.38 | -0.229 | 0.371 | 0.409 | -0.565 |
| CC(C)NC(=O)[C@@H]1c2ccccc2C(=O)N(Cc2cc(C(F)(F)F)cc(C(F)(F)F)c2)[C@H]1c1ccc(CO)cc1 | 0.52 | 1.21 (inactive) | -0.0931 | -0.0052 | 0.298 | 2.38 | 0.706 | 1.3 | 0.0933 | 1.09 |
| C=C(COC)C(=O)CC[C@H](OC(=O)c1ccccc1-c1ccccc1C(=O)O)c1ccc(OCCO)cc1 | 0.369 | 0.161 (inactive) | 0.0628 | -0.117 | 0.425 | 0.276 | 1.12 | 1.09 | 0.498 | 0.527 |
